NCOA2 inhibitor – inhibits human steroid receptor coactivator 2; HEK293 GAL4-SRC2 luciferase reporter, luminescence; inhibition, % at 9 µM; 370,000 compounds, 0.17% hits;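 active means inhibition above the mean inhibition of all tested compounds plus 3 SD, set per campaign, cut at about 52% in these data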;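 further: 0% = DMSO treated cells and 100% = cells given Gossypol at 36 µM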
NR2F2 inh – inhibitors of human COUP-TFII (NR2F2). 370,000 compounds, 0.7% hits. inhibition, % at 8.6 µM. HEK293T NGFI-A luciferase reporter, luminescence;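 active means inhibition above a per-plate cutoff, mean inhibition of test wells between control levels plus 3 SD, cut at about 38% in these data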;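 further: cells cotransfected with COUP-TFII expression vector driving the NGFI-A reporter; 0% = median of COUP-TF2 test wells and 100% = reporter-only cells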
LRH-1 inv ag – suppresses constitutive activity of human LRH-1; HEK293T StAR-luciferase reporter, LRH-1 transfected, 24 h; inhibition, % at 3.6 µM; O00482; 360,000 compounds, 0.13% hits;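 active means inhibition above the mean inhibition of all tested compounds plus 3 SD, cut at about 73% in these data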;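 further: 0% = DMSO wells and 100% = reporter-only cells lacking LRH-1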
NCOA3 inh – human NCOA3 inhibition; inhibition, % at 3.6 µM; 360,000 compounds, 0.17% hits; HEK293 GAL4-SRC3 luciferase reporter, luminescence;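 active means inhibition above a per-campaign cutoff, the mean of all compounds plus 3 SD, cut at about 60% in these data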;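 further: 0% = DMSO-treated cells and 100% = gossypol-treated cells at 36 µM; higher means less SRC3-driven luciferase light from the GAL4 reporter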
Target sequence (Q9Y6Q9 whole entry, looked up, the tested form may be a part): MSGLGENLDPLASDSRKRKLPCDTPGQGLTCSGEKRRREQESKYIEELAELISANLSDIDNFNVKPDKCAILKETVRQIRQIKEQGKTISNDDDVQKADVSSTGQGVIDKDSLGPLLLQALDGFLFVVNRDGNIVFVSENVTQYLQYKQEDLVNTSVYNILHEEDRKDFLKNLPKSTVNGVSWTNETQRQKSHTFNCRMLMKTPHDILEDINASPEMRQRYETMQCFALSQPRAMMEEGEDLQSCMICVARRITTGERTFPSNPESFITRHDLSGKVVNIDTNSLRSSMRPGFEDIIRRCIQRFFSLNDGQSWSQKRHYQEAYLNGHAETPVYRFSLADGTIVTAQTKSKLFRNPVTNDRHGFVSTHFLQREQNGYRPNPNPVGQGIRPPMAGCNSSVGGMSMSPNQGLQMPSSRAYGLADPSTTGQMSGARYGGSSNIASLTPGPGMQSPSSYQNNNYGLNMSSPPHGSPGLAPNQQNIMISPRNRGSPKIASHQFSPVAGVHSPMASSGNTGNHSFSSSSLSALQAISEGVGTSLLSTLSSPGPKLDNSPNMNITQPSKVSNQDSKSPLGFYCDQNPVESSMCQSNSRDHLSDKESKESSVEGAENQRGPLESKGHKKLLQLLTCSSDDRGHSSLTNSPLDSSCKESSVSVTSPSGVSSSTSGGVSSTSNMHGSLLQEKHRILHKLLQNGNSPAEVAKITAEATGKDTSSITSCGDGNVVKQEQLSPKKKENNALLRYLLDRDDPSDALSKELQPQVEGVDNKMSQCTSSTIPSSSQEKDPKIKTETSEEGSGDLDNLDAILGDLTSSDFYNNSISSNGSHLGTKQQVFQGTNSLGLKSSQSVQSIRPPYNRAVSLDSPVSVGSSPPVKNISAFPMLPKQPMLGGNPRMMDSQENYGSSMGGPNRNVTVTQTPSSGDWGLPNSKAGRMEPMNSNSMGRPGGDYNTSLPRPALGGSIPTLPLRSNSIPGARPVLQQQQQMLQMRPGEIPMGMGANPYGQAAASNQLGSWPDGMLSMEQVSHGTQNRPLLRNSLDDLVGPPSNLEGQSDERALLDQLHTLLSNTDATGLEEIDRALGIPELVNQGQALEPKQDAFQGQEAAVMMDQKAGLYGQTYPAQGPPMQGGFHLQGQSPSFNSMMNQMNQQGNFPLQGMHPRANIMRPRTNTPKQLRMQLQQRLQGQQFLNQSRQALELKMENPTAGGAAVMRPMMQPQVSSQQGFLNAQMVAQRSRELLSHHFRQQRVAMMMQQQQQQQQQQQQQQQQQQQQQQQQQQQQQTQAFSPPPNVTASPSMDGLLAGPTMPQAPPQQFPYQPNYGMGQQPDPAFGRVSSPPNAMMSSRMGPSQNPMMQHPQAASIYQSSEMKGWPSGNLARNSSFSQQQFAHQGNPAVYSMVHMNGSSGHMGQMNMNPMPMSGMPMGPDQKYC
NCOA1 inh – human NCOA1 inhibition. HEK293 GAL4-SRC1 luciferase reporter, luminescence. inhibition, % at 3.6 µM. Q15788. 360,000 compounds, 0.12% hits;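 active means inhibition above the campaign mean plus 3 SD, with each screening campaign given its own cutoff, cut at about 60% in these data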;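 further: 0% = DMSO treated cells and 100% = gossypol at 36 µM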
Gli-Sufu antag – Gli-Sufu pathway antagonism; inhibition, % at 5 µM; AID 588413; 340,000 compounds, 0.74% hits; Sufu-KO-LIGHT fibroblasts, Gli luciferase reporter luminescence;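 active means inhibition above about 55%, limit read from the data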;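 further: 0% = DMSO-treated cells and 100% = wells with medium but no cells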
Gli antag conf – Gli-SUFU antagonism confirmation, single concentration; shares compounds with Gli-Sufu antag; Sufu-KO-LIGHT cells, Gli luciferase reporter, luminescence; inhibition, % at 5 µM; 2,500 compounds, 40% hits; AID 602428;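 active means mean inhibition at 5 µM reaching about 45%, limit read from the data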;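 further: plate controls were DMSO-treated cells for no effect and wells lacking cells for full effect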
SufuKO cytotox – counter-screen for Gli-SUFU antagonists: cytotoxicity. shares compounds with Gli-Sufu antag. Sufu-KO-LIGHT cells cytotoxicity, ATP luminescence. cytotoxicity, % at 5 µM. 2,500 compounds, 32% hits. AID 651994;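 active means mean cytotoxicity at 5 µM above about 25%, limit read from the data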;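 further: cells exposed to compound overnight for roughly 16 to 18 hours; plate controls were DMSO wells with cells for no effect and medium without cells for full effect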
Wnt3a cs – counter-screen for Gli-SUFU antagonists: Wnt3a reporter inhibition. 2,500 compounds, 20% hits. shares compounds with Gli-Sufu antag. inhibition, % at 6.25 µM. AID 651995. Wnt-LIGHT cells, Wnt3a-driven luciferase reporter, luminescence;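 active means mean inhibition above about 25%, limit read from the data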
* hit, by the source's call; . = no result given. Sampled rows, rich in hits. Any-hit rate of the full collection: about 1.3%.

SMILES | NCOA2 inhibitor | NR2F2 inh | LRH-1 inv ag | NCOA3 inh | NCOA1 inh | Gli-Sufu antag | Gli antag conf | SufuKO cytotox | Wnt3a cs
O=C(C1CCN(CCCc2ccccc2)CC1)N(CCc1ccccc1)Cc1ccccc1 | 3 | 5 | 4 | 12 | -9 | 56* | 15 | 24 | -43
CC(C)(C)c1nnc(N/N=C/c2ccccc2O)n(N)c1=O | 33 | 14 | -16 | 79* | 70* | 61* | 71* | 51* | 55*
CCC(=O)N1CCc2cc(Br)c(S(=O)(=O)NC3CCN(Cc4ccccc4)CC3)cc21 | 3 | -14 | . | . | . | . | . | . | .
O=C(NC(=S)Nc1ccccc1O)c1cccnc1 | -24 | 1 | -35 | -6 | -1 | 82* | 17 | -11 | -8
Cc1cc(N2CCC(C)CC2)nc(NCc2ccccc2)n1 | 2 | 15 | 19 | 13 | 19 | 52 | 22 | 31* | -17
CCOC(=O)c1sc(NC(=O)c2cccc(S(=O)(=O)N3CCc4ccccc43)c2)c(C#N)c1C | 25 | 3 | 1 | 17 | -5 | 73* | 78* | 16 | 72*
OCCCNc1ncnc2sc(-c3ccccc3)cc12 | 20 | 23 | -7 | 22 | -33 | -8 | . | . | .
O=C(NC(NNc1ccc([N+](=O)[O-])cc1)(C(F)(F)F)C(F)(F)F)c1ccccc1Cl | 4 | 3 | 44 | 19 | -17 | -1 | . | . | .
Cc1ccc(NC2=C(N3CCCCC3)C(=O)c3ccccc3C2=O)cc1 | -40 | -19 | 62 | 45 | 7 | 15 | . | . | .
O=C(CCSc1nnc2scc(-c3ccccc3)n12)NCc1ccc2c(c1)OCO2 | -10 | -12 | -2 | 11 | 0 | -4 | . | . | .
COC(=O)c1ccc(NC(=O)CSc2nc3ccccc3c(=O)[nH]2)cc1 | 9 | 22 | -7 | 2 | -14 | 4 | . | . | .
Oc1ccc(-c2nc3ccc4ccccc4c3c3c2CCC3)cc1O | -3 | -17 | -33 | -19 | -33 | 56* | 11 | 20 | -26
Cc1ccc(S(=O)(=O)Nc2ccc(-n3c(C)nc4ccccc4c3=O)cc2)cc1 | 1 | 3 | 15 | 3 | -7 | 82* | 20 | 21 | -10
CC(CO)(CO)NC(=O)c1ccc(C#Cc2cccc(F)c2)cn1 | -25 | -19 | . | . | . | . | . | . | .
Cc1ccc(CN2CCC(CNS(=O)(=O)c3ccc(-c4ccc(=O)[nH]n4)s3)CC2)cc1 | -25 | 3 | 5 | 2 | 1 | 60* | 21 | 12 | 12
Cc1cnn2c(C3CC3)ccnc12 | 12 | 19 | 18 | -9 | -4 | 58* | 12 | 19 | -8
CCN(CC)S(=O)(=O)c1cccc(NC(=O)CCSc2ccc(Cl)cc2)c1 | 7 | 10 | 9 | 4 | 3 | 51 | 10 | 28* | -33
CCOC(=O)N1CCN(C(=O)CSc2ccc3nnc(-c4ccncc4)n3n2)CC1 | -12 | -2 | 13 | 21 | -6 | 59* | 9 | 33* | -12
CCN(CC)S(=O)(=O)c1cc(NC(=O)CNc2cccc(S(=O)(=O)N3CCCC3)c2)ccc1C | . | . | 42 | 3 | 30 | 72* | 66* | 31* | 19
COc1cc(CNCc2cc(OC)ccc2OC)cc(OC)c1 | -11 | 1 | -4 | -5 | 12 | 57* | 14 | 10 | -2
CCC(C)OC(=O)C[N+](C)(C)CCOC1CC2CCC1(C)C2(C)C (stereo not drawn) | -22 | 11 | 18 | 24 | 26 | 73* | 71* | 36* | 9
COc1ccc(C(=O)OCCCN(C)C2CN(Cc3cn(Cc4ccccc4C(F)(F)F)nn3)S(=O)(=O)C2)cc1OC (stereo not drawn) | 5 | 17 | . | . | . | . | . | . | .
CCOc1c(CNCCN2CCOCC2)cccc1OC | -2 | 18 | 25 | 14 | 4 | 52 | 30 | -1 | 23
COc1ccc(/C=C/C(=O)c2cc(F)ccc2OC(=O)c2ccccc2)cc1OC | 18 | -105 | 34 | -11 | -7 | 50 | 60* | 49* | 16
Cc1ccc([N+](=O)[O-])cc1N=Nc1c(-c2ccc([N+](=O)[O-])cc2)[nH]n(C(N)=S)c1=O | . | . | 17 | -2 | -9 | 58* | 60* | 3 | 47*
SMILES | NCOA2 inhibitor | NR2F2 inh | LRH-1 inv ag | NCOA3 inh | NCOA1 inh | Gli-Sufu antag | Gli antag conf | SufuKO cytotox | Wnt3a cs
O=C(Cn1c(=O)oc2ccccc21)Nc1ccc(S(=O)(=O)N2CCCCC2)cc1 | 12 | 2 | -6 | 7 | -6 | 54 | 11 | 7 | -21
COc1cc(OC)c(OC)cc1CNC(=O)c1cccc(S(=O)(=O)N2CCc3ccccc3C2)c1 | 23 | 23 | 13 | 17 | 21 | 66* | 64* | 36* | 25*
COCC(=O)N[C@H]1C[C@@H]2O[C@H](CO)CC[C@@H]2O[C@@H]1CCc1ccc(-c2ccccc2)cc1 | -21 | -1 | . | . | . | . | . | . | .
O=C(Cc1nnc(NC(=O)c2ccccc2)s1)N/N=C/c1ccc(O)cc1 | -12 | -15 | -3 | -4 | -24 | 53 | 10 | 19 | -36
CCC(Oc1ccccc1F)C(=O)Nc1ccc2c(c1)n(C)c(=O)n2C (stereo not drawn) | 7 | 7 | 13 | -11 | 3 | 52 | 28 | -2 | 7
c1ccc2c(-c3[nH]ncc3CNCCCn3ncc4ccccc43)cccc2c1 | 1 | 20 | -4 | 21 | 9 | 58* | 23 | 8 | -10
Cc1c(C)n(C)c2ccc(C(=O)NCCCN3CCN(c4ccccc4F)CC3)cc12 | 6 | -2 | 3 | -4 | -17 | 25 | . | . | .
CSc1cccc(NC(=S)NN/C(=N/S(=O)(=O)c2ccccc2)N2CCCC2)c1 | 21 | 2 | . | . | . | . | . | . | .
COc1cccc(C(=O)N2CCN(Cc3ccccc3C(F)(F)F)CC2)c1 | 21 | 6 | -4 | 10 | 0 | 6 | . | . | .
Nc1nc2ccccc2n1/N=C/c1cccnc1 | 10 | 1 | 1 | 10 | -6 | 16 | . | . | .
O=C(CN(Cc1ccccc1)C(=O)CCC(=O)Nc1nccs1)NCC1CCCO1 (stereo not drawn) | -4 | -14 | 19 | -7 | 12 | 50 | 14 | 7 | 8
COc1ccccc1-n1c(Cc2cccc3ccccc23)nnc1SCC(=O)O | -18 | -2 | . | . | . | . | . | . | .
Cc1ccc(NS(=O)(=O)c2ccc(-c3cnc(C4CC4)o3)cc2)cc1 | -22 | 16 | 23 | 9 | -11 | -6 | . | . | .

Screening data as filed in PubChem BioAssay.
